Inconclusive results are not listed. A structure can be active in one record and inactive in another. The source made the active and inactive calls. Unless noted, calls follow the shape of the dose curve; as a rule, active = well fitted curve in the direction sought with a large enough effect in the repeat runs; inconclusive = weak or mixed curves; inactive = no such curve, though single readings can be large; an effect the other way counts as inactive or inconclusive.
Tests used:
[1] = molecular target: Luciferin 4-monooxygenase (Photinus pyralis) (UniProt P08659); test: qHTS assay to identify small molecule inhibitors of firefly luciferase (AID 1224835); also: nearly all actives have a fitted effect of over 25% in size; also: potency is read from the fitted curve at half-maximal effect
Luciferin 4-monooxygenase (Photinus pyralis), sequence (P08659 whole entry, looked up): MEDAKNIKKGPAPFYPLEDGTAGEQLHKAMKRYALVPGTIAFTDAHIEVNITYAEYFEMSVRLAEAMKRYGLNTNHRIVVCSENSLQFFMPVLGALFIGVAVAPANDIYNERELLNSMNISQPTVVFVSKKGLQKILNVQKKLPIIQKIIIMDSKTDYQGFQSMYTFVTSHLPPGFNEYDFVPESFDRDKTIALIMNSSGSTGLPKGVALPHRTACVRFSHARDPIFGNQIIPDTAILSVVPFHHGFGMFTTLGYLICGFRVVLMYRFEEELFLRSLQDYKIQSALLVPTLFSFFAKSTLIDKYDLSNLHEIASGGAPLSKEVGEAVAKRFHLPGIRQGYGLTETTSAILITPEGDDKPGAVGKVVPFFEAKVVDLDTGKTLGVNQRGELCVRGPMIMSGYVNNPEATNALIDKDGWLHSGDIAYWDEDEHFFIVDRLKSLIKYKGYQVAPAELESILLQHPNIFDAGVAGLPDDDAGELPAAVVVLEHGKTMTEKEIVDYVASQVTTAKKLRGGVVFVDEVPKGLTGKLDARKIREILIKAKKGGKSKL
How it was run: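 Quantitative HTS format; KM concentrations of both substrates. Purified P. pyralis FLuc activity quantified from luminescence images.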

[2] = qHTS assay to identify small molecule agonists of the constitutive androstane receptor (CAR) signaling pathway - cell viability counter screen (AID 1224836); also: nearly all actives have a fitted effect of over 45% in size; also: potency is read from the fitted curve at half-maximal effect
How it was run: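 Cells were seeded and incubated 4 hrs. Compounds were added across 15 concentrations together with PK11195 at 0.75 uM final. Plates were incubated 23 hrs at 37 C. CellTiter-Fluor was added and fluorescence measured.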

[3] = qHTS assay to identify small molecule antagonists of the constitutive androstane receptor (CAR) signaling pathway - cell viability counter screen (AID 1224837); also: nearly all actives have a fitted effect of over 45% in size; also: potency is read from the fitted curve at half-maximal effect
How it was run: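 HepG2 cells stably expressing hCAR and a CYP2B6-2.2kb reporter were plated and pre-incubated 4 hr at 37 C/5% CO2, then given compounds at 15 concentrations plus 50 nM CITCO (final). After 23 hr, viability was read by CellTiter-Fluor fluorescence.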

[4] = molecular target: Nuclear receptor subfamily 1 group I member 3 (Homo sapiens) (UniProt Q14994); test: qHTS assay to identify small molecule antagonists of the constitutive androstane receptor (CAR) signaling pathway (AID 1224838); also: nearly all actives have a fitted effect of over 40% in size; also: potency is read from the fitted curve at half-maximal effect
Nuclear receptor subfamily 1 group I member 3 (Homo sapiens), sequence (Q14994 whole entry, looked up): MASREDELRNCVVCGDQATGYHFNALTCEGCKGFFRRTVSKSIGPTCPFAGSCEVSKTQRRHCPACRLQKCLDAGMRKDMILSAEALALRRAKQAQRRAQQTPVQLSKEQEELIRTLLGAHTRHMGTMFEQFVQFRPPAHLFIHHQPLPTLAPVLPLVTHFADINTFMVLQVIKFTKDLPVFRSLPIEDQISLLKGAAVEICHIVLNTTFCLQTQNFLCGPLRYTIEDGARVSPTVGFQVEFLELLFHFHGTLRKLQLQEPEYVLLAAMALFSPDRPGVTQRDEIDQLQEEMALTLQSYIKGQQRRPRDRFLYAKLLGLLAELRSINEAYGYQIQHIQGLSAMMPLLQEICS
How it was run: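 HepG2 cells stably co-transfected with hCAR and a CYP2B6-2.2kb luciferase reporter were seeded 4 h before compound addition at 15 concentrations. Cells were stimulated with 50 nM CITCO (final) for 24 h at 37 C; luciferase luminescence was then read.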

[5] = molecular target: Nuclear receptor subfamily 1 group I member 3 (Homo sapiens) (UniProt Q14994); test: qHTS assay to identify small molecule agonists of the constitutive androstane receptor (CAR) signaling pathway (AID 1224839); also: nearly all actives have a fitted effect of over 15% in size; also: potency is read from the fitted curve at half-maximal effect
How it was run: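 Cells were plated and incubated 4 hrs, then dosed with compounds at 15 concentrations. PK11195 was added to 0.75 uM final. After 24 hrs at 37 C, luciferase luminescence was measured.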

[6] = qHTS assay to identify small molecule antagonists of the estrogen related receptor signaling pathway with the pleiotropic PPARgamma coactivator (PGC) from Tox21 10K library - cell viability counter screen (AID 1224840; active = well fitted cell-killing curve with a large enough effect in the repeat runs, not every such curve was filed as active; also: nearly all actives have a fitted effect of over 40% in size; also: potency is read from the fitted curve at half-maximal effect)
How it was run: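 PGC/ERR cells were seeded at 2,000 cells/well and left 6 hours at 37 C/5% CO2 before pin-tool addition of compounds in DMSO. After 17.5 hours at 37 C, CellTiter-Fluor was added and fluorescence read 30 minutes later.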

[7] = molecular target: Thyrotropin receptor (Homo sapiens) (UniProt P16473); test: qHTS assay to identify small molecule agonists of the thyroid stimulating hormone receptor (TSHR) signaling pathway (AID 1224843; calls by dose curve; also: nearly all actives have a fitted effect of over 45% in size; also: potency is read from the fitted curve at half-maximal effect)
Thyrotropin receptor (Homo sapiens), sequence (P16473 whole entry, looked up): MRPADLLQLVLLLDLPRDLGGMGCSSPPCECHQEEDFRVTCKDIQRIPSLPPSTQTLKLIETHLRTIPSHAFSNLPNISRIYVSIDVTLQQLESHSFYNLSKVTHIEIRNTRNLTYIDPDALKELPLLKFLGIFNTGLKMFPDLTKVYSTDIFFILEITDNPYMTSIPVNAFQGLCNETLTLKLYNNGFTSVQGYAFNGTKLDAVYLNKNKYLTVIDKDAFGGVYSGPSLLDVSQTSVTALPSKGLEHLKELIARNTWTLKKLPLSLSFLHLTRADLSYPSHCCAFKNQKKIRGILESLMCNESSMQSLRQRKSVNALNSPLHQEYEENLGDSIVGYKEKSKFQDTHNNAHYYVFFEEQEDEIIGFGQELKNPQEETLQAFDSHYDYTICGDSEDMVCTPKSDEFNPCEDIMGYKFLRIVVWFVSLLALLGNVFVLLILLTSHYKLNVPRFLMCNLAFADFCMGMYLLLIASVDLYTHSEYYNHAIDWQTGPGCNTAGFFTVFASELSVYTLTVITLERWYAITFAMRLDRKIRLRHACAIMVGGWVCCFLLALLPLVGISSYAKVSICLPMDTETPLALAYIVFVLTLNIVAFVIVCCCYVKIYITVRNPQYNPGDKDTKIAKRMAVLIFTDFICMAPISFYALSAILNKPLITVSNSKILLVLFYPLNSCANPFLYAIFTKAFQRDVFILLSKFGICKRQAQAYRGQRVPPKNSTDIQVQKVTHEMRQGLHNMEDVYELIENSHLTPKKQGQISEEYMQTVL
How it was run: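 TSHR-expressing HEK293 cells (800 per well) were exposed to compounds for 30 min at room temperature. cAMP was then detected by HTRF competition with cAMP-d2 and anti-cAMP cryptate, read after 1 h at room temperature. Fifteen concentrations, triplicate.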

[8] = qHTS assay to identify small molecule agonists of the hypoxia (HIF-1) signaling pathway - cell viability counter screen (AID 1224844; calls by dose curve; also: nearly all actives have a fitted effect of over 50% in size; also: potency is read from the fitted curve at half-maximal effect)
How it was run: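 HRE-bla ME-180 cells in medium with 0.5% dialyzed FBS were preincubated 5 hrs at 37C, exposed to compounds for 17 hrs, then viability was read as CellTiter-Glo luminescence after 30 min at room temperature, in the reporter wells.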

[9] = qHTS assay to identify small molecule antagonists of the estrogen related receptor signaling pathway with the pleiotropic PPARgamma coactivator (PGC) from Tox21 10K library (AID 1224841; call rule not given here; also: actives are mostly falling curves and most rising ones were filed inactive; nearly all actives have a fitted effect of over 50% in size; also: potency is read from the fitted curve at half-maximal effect)
How it was run: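 PGC/ERR reporter cells were seeded at 2,000 cells/well and held 6 hours at 37 C/5% CO2 before pin-tool addition of compounds in DMSO. After 18 hours at 37 C, One-Glo was added and luminescence read after 30 minutes at room temperature.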

[10] = qHTS assay to identify small molecule agonists of the estrogen related receptor signaling pathway with the pleiotropic PPARgamma coactivator (PGC) from Tox21 10K library (AID 1224842); also: nearly all actives have a fitted effect of over 15% in size
How it was run: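 PGC/ERR reporter cells (NTP line) were seeded 2,000 per well, rested 6 h at 37 C/5% CO2, then pin-dosed with compounds in DMSO for 18 h at 37 C; luciferase read by One-Glo luminescence after 30 min at room temperature.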

Measured: Potency

CCOC(=O)N1CCC(Nc2ccc(Cl)cc2N)CC1
not listed: [8] | [9] | [10]
inactive: all other assays above

O=C(c1ccccc1)C1CCC1
not listed: [9] | [10]
inactive: all other assays above

FC(F)(F)C(F)(F)C(F)(F)C(F)(F)CCI
not listed: [8] | [9] | [10]
inactive: all other assays above

C=C(C)c1ccccc1
not listed: [9] | [10]
inactive: all other assays above

CC(CO)(CO)C(=O)O
not listed: [7]
inactive: all other assays above

COC(CC(C)CCCC(C)(C)O)OC (stereo not drawn)
not listed: [9] | [10]
inactive: all other assays above

CC(C)c1ccc(C(=O)N=C(N)N)cc1S(C)(=O)=O
not listed: [8] | [9] | [10]
inactive: all other assays above

O=S(=O)(O)CO
not listed: [9] | [10]
inactive: all other assays above

COc1cc(NC(C)CCCN)c2ncccc2c1 (stereo not drawn)
not listed: [9]
inactive: all other assays above

COc1ccc2nc(S(=O)Cc3ncc(C)c(OC)c3C)[nH]c2c1 (stereo not drawn)
31.3 µM (active) and inactive: [1]
60.4 µM (active) and inactive: [5]
not listed: [9] | [10]
inactive: all other assays above

CC(C)(C)CCCCCCOC(=O)c1ccccc1C(=O)OCCCCCCC(C)(C)C
not listed: [9]
inactive: all other assays above

CCCCCCCCCCCCCCCCCC(=O)OCC(CC)CCCC (stereo not drawn)
not listed: [9] | [10]
inactive: all other assays above

CC1=C2[C@@H]([C@H](C)CC[C@H]2/C=C(\C)C(=O)O)[C@H](O)C1
not listed: [9] | [10]
inactive: all other assays above

COc1ccc(N)c([N+](=O)[O-])c1
not listed: [9] | [10]
inactive: all other assays above

NC(=O)CCCCC(N)=O
not listed: [9] | [10]
inactive: all other assays above

CCCCOCCOC(=O)c1cccnc1
not listed: [8] | [9] | [10]
inactive: all other assays above

C1CCCCC1
not listed: [7]
inactive: all other assays above

Cc1ccc(Cl)cc1N
not listed: [9] | [10]
inactive: all other assays above

O=C(CCS)OCC(COC(=O)CCS)(COC(=O)CCS)COC(=O)CCS
not listed: [8] | [9] | [10]
inactive: all other assays above

CC1CCc2nccnc21 (stereo not drawn)
not listed: [7]
inactive: all other assays above

Cc1c(C2(c3cc(Br)c(O)c(Br)c3C)OS(=O)(=O)c3ccccc32)cc(Br)c(O)c1Br
inactive: [5] | [10]
active: [1] 8.67 µM | [2] 14.9 µM | [3] 18.8 µM | [4] 11.8 µM | [6] 18.8 µM | [9] 11.8 µM | [8] 16.9 µM

CCCCC[C@H](O)/C=C/[C@H]1[C@H](O)CC(=O)[C@@H]1C/C=C\CCCC(=O)O
active: [7] 0.0266 µM
not listed: [8] | [9] | [10]
inactive: all other assays above

OCC(CO)n1cnc(-c2ccc(F)cc2)c1-c1ccnc(Oc2ccccc2)n1
not listed: [9]
inactive: all other assays above

O=C(O)CO
not listed: [9] | [10]
inactive: all other assays above

CCN(CC)CC(=O)Nc1c(C)cccc1C(=O)OC
active: [5] 23.7 µM
not listed: [9] | [10]
inactive: all other assays above

CC(=O)C(C)=O
not listed: [9] | [10]
inactive: all other assays above

O=c1[nH][nH]c(=O)c2cc([N+](=O)[O-])ccc12
not listed: [9] | [10]
inactive: all other assays above

O=C1OC(=O)c2c(Br)c(Br)c(Br)c(Br)c21
not listed: [8] | [9] | [10]
inactive: all other assays above

CC(=O)OC(C)C[N+](C)(C)C (stereo not drawn)
not listed: [7]
inactive: all other assays above

Cc1ccc(NC(=O)N(C)C)cc1NC(=O)N(C)C
not listed: [8] | [9] | [10]
inactive: all other assays above

CC(C)N=C=NC(C)C
not listed: [7]
inactive: all other assays above

CC1CCCO1 (stereo not drawn)
not listed: [7] | [9] | [10]
inactive: all other assays above

CC(C)(O)c1coc(S(=O)(=O)NC(=O)Nc2c3c(cc4c2CCC4)CCC3)c1
not listed: [9] | [10]
inactive: all other assays above

CCCC(=O)OC(=O)CCC
not listed: [9] | [10]
inactive: all other assays above

O=C(O)CN1C(=O)c2cccc3cccc(c23)C1=O
not listed: [6] | [8]
inactive: all other assays above

CCCCCCC(O)CCCCCCCCCCC(=O)OC (stereo not drawn)
not listed: [9] | [10]
inactive: all other assays above

Source: PubChem BioAssay (Tox21)
